Here are results for 59 compounds from PubChem BioAssay AID743126 (The Scripps Research Institute Molecular Screening Center, 2013).

Hit rate of the full screen: of about 370,000 compounds, about 2,100 (0.57%) were called active. This is one part of a sample in which actives are shown more often than they occur. Unmarked numbers belong to inactive results.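 The calls were made as follows: active = inhibition above mean plus 3 SD of compounds lying within the high and low control bounds (cut at about 19% in these data); inactive = the rest.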

Chain of Group 3 secretory phospholipase A2 (Homo sapiens) (Q9NZ20 whole entry, looked up): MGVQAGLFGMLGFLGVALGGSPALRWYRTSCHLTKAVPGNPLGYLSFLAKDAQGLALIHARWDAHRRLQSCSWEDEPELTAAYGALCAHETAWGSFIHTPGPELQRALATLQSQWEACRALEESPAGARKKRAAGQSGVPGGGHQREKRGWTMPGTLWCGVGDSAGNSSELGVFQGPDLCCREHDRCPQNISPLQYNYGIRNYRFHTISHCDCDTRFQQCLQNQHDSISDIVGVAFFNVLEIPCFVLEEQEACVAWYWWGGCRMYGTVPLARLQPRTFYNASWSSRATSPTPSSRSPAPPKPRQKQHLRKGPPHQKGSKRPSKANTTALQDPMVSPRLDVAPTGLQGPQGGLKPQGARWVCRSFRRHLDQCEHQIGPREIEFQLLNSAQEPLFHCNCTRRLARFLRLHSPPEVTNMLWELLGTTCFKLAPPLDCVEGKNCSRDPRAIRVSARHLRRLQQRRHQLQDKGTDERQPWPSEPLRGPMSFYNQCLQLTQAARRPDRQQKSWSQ

This test has as its target Group 3 secretory phospholipase A2 (Homo sapiens) (UniProt Q9NZ20). In words: HGIII-sPLA2 enzyme inhibition – biochemical, QFRET, BODIPY PC-A2 liposome substrate, primary screen (AID 743126).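 Also: 0% = median of test compound wells and 100% = no enzyme DMSO wells.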 The conditions noted are these: QFRET BODIPY PC-A2 liposome hydrolysis, fluorescence; at 12.2 µM; stronger effect = higher value.
One may read the inhibition as the drop in the measured response relative to a control, in per cent. For the compound `Cc1ccc(Nc2ccccc2N)cc1`, the inhibition is -1.96%. Consider `CCCCCCN1CCS(=O)(=O)N(Cc2ccc(C(F)(F)F)cc2)C(C(=O)OC)C1` (centres undefined), for which the inhibition is 5.31%. With `CC(=O)OC12CCCN(C1)/C(=C/c1ccncc1)C2` (centres undefined) the figure was 8.67%; with `O=C(COC(=O)/C=C/c1nc2ccccc2s1)Nc1ccccc1Oc1ccccc1`, 8.15%; with `O=C(Nc1cccc(F)c1)c1cc(-c2ccco2)nc2ccccc12`, 23.6% (active). Take `Nc1ccc(Nc2ccccc2)cc1`: the inhibition was 19.5% (active). For `O=C(CSc1nnc(SCc2ccc(Cl)cc2)s1)N/N=C/c1ccccc1Cl` the value was -4.99%; for `O=C(NCCC1=CCCCC1)C1CCN(S(=O)(=O)c2ccc(Cl)s2)CC1`, -2.99%. For `COc1cccc(CNCCc2c[nH]c3ccccc23)c1OCc1ccccc1F` the value was -6.09%; for `C=C(C)C#CC(Cc1ccccc1)NCC1CC1` (centres undefined), 4.73%; for `Cc1cc(C)n(-c2nc(C(F)(F)F)nc3ccccc23)n1`, 1.7%.

In the case of `FC(F)(F)c1cccc(NC(=S)OC2CCC23CCC(c2ccccc2)CC3)c1` (centres undefined), the inhibition is -7.1%. Consider `CC(C)CC(=O)NC(=S)Nc1ccc(F)cc1F`, for which the inhibition was 6.75%. For `C#CCCCc1nc2ccccc2c(=O)n1N` the value was 21.1% (active); for `CC(C)N1CCCCC(NC(=O)C(C)(C)C)C1=O` (centres undefined), -4.58%. Consider `Cc1ccccc1-n1c(SCC(=O)Nc2cccc3ccccc23)nc(O)cc1=O`, for which the inhibition is -4.85%. For `COc1ccc(C(=O)NNC(=S)NC(=O)c2ccccc2)cc1` the value was 31.9% (active); for `Nc1[nH]c(/C=C2/CCCCC2n2[nH]c(=O)n(-c3ccccc3)c2=O)c(Cc2ccccc2)[n+]1Cc1ccccc1` (centres undefined), -5.57%. In the case of `CN(C)S(=O)(=O)c1cccc(NC(=O)COC(=O)/C=C/c2cccs2)c1`, the inhibition is -11.5%. As to `CCNC(=S)Nc1ccc(OC(F)(F)F)cc1`, the inhibition was 20.4% (active). As for `O=C1CC[C@@H](COc2ccc3[nH]cc(-c4ccccc4)c3c2-c2ccccc2)N1`, the inhibition is -47.7%. As to `C/C(=N\NC(=S)Nc1ccc(C)cc1)c1cc2ccccc2o1`, the inhibition is 23.9% (active).

On to `Cc1cc(-n2nc(C)cc2C)n2ncc(-c3ccccc3)c2n1`, for which the inhibition was 21.3% (active). Take `O=C(CSc1nnc(-c2cccc(Cl)c2)n1Cc1ccco1)Nc1ccc(OCc2ccccc2)cc1`: the inhibition was -12.1%.

On to `Cc1c(Cl)cccc1NC(=S)NCC(O)c1ccccc1` (centres undefined), for which the inhibition is 8.54%. For `COc1ccc(CN2C/C(=C/c3ccccc3)N3C(=O)C[C@@H](c4ccccc4)N=C23)c(OC)c1` the value was -11.6%. Consider `CCOC(=O)C(C)n1cnc2c(nnn2-c2ccc(F)cc2)c1=O` (centres undefined), for which the inhibition was 10.8%.

Regarding `Cc1ccc(Cn2cc(COC(=O)N(C)Cc3ccccc3)nn2)cc1`, the inhibition was -5.61%. With `COc1ccc(Cl)cc1C(=O)NNC(=S)NC(=O)/C=C/c1ccco1` the figure was 2.13%. With `Cn1c2c(c(=O)n(C)c1=O)[C@@H]1c3c(ccc4ccccc34)OC[C@@H]1CO2` the figure was 1.04%; with `COc1ccc(N2CCN(CCNS(=O)(=O)c3ccc(Cl)s3)CC2)cc1`, 0.02%; with `CCC(=O)Nc1ccc2c(c1)C(=O)N(C)[C@H]1CC[C@H](CC(=O)NCCOC)O[C@@H]1CO2`, -9.58%. With `CCOC(=O)[C@]12CCCC=C1N(Cc1ccc(OC)cc1)C(=O)[C@@H]2CC(=O)N1CCOCC1` the figure was 3.77%.

As to `Cc1cccc(-n2cnc(C(=O)Nc3cccnc3)c2)n1`, the inhibition was 8.64%. Take `CCCCN1CCN(C(=O)c2ccc3c(c2)NC(=O)C(C)(C)O3)CC1`: the inhibition is 5.11%. With `COc1ccnc2c1c(=O)n(Cc1cccc(F)c1)c(=O)n2C` the figure was 0.58%. For `S=C(Nc1ccc(Br)cc1Cl)NC1CCN(Cc2ccccc2)CC1`, the inhibition was 0.32%. With `Cc1c(NC(=S)NCc2ccc(F)cc2)cccc1[N+](=O)[O-]` the figure was 19.5% (active). With `COc1ccc(C(=O)OCCN2CCN(C3CN(Cc4cn(Cc5ccccc5F)nn4)S(=O)(=O)C3)CC2)cc1OC` (centres undefined), the inhibition was -1.33%. As for `CCOc1ccc(-c2n[nH]c(=S)n2/N=C/c2cc3c(cc2[N+](=O)[O-])OCO3)cc1`, the inhibition was 1.67%. With `CC(NCc1ccco1)C(=O)N1CCCCC1` (centres undefined) the figure was 3.8%; with `CC1CCN(C(=S)NC2CC3CCC2C3)CC1` (centres undefined), 14.4%.

For `COC(=O)[C@]12C[C@H](CC(=O)NCCCN3CCCC3=O)C(=O)N(CCc3ccc(OC)c(OC)c3)C1=C[C@H](COCc1ccccc1)O[C@@H]2C`, the inhibition was 11.1%. In the case of `CCCCOCCCNC(=O)C[C@H]1C[C@@]2(C(=O)OC)C(=C[C@H](COCc3ccccc3)O[C@@H]2C)N(Cc2cccc3ccccc23)C1=O`, the inhibition is -20.5%.

For `C=C(C)C1CC23C(=O)C4(C(=O)c5ccccc5)C[C@@]5(C)CCC(CC2C1(C)C)(C4=O)C35OC` (some centres undefined), the inhibition is 4.03%. For the compound `CCOc1ccc(N(CC(=O)Nc2c(C)n(C)n(-c3ccccc3)c2=O)S(=O)(=O)c2ccc(Cl)s2)cc1`, the inhibition was -3.41%. With `O=C(NC1CCCCN(Cc2ccc(Cl)cc2)C1=O)c1ccc(Br)cc1` (centres undefined) the figure was 2.5%; with `C/C(=N\Nc1ccc(Cl)nn1)c1ccccc1O`, 23.4% (active); with `COc1ccc(C#CCNCc2ccc(OC)cc2OC)cc1`, 12.6%. For `CC(NC(=O)COC(=O)C1CCN(S(=O)(=O)c2ccccc2C(F)(F)F)CC1)c1ccccc1` (centres undefined) the value was -13.3%; for `CCc1cc(C(c2ccccc2OC)N2CCOCC2)c(NC(=O)c2ccccc2)s1` (centres undefined), -10.3%.

Take `Cc1nc(CNc2ncnc3ccc(-c4ccc5c(c4)OCO5)cc23)cs1`: the inhibition is -8.39%. Consider `CCN(CC)C(=O)CSc1nc2ccccc2n1CC(=O)N1CCN(c2ccccc2OC)CC1`, for which the inhibition is 0.24%. With `COc1ccc(S(=O)(=O)NCCCCOc2ccc(Cl)cc2)cc1`, the inhibition is -35.8%. With `Cc1ccc(CN2CCCCC(NC(=O)C3CCCCC3)C2=O)cc1` (centres undefined) the figure was 2.08%; with `Cc1ccccc1NC(=O)C1CCN(c2ncccn2)CC1`, 19.5% (active). Take `CSC1=NN(c2ccccc2)CN(c2ccccc2)N1C`: the inhibition is 21.7% (active). Take `Brc1ccc(C2CC(c3ccccc3)=Nc3ccccc3N2)cc1` (centres undefined): the inhibition is -5.39%. For `O=C(NNC(=S)Nc1ccc(F)cc1)[C@H]1C[C@@H]1c1ccccc1` the value was 24% (active).
